Only a selection was taken, and hits are over-represented in it overall.
Pf Dd2 inh – Plasmodium falciparum Dd2 growth inhibition; P. falciparum Dd2 growth, SYBR Green, 72 h; Potency, µM (titrated, usually from 28.9 µM), inactives show top-dose activity, negative = inhibition, hits mostly inhibitors; 120,000 compounds, 4.3% hits; active = well fitted inhibition curve with a large enough effect;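 note: plate controls were DMSO vehicle for no effect and reference drug for full effect; nearly all actives have a fitted effect of over 65% in size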
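Readout: SYBR Green fluorescence, 485 nm excitation, 535 nm emission, after ~16 h lysis at 37C. Before that, Dd2-infected red cells (2.5% hematocrit) grew 72 h with compound, 29 uM top final concentration.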
Numbers without * were called inactive; i = inactive; [ ] = dose if it differs, or a comment. Potency is the fitted concentration of half-maximal effect.

SMILES	Pf Dd2 inh
O=C(NCCCN1CCN(c2ccccc2F)CC1)c1cc2c(Cl)nc3ccccc3c2s1	2.8µM*
CCCCC(=O)OC1=C(C(=O)c2ccccc2)N(CC)S(=O)(=O)c2ccccc21	1%
O=C(Cn1nc2n(c1=O)CCCC2)Nc1cccc(Br)c1	50%
Cc1nc(C(=O)N2CCC(Cc3nncn3-c3ccccc3)CC2)cs1	-6%
COc1ccc(-c2c(C)c3ccc(O)c(CN4CCOCC4)c3oc2=O)cc1OC	-17%
COc1cccc(C(=O)N2CCC[C@H]2c2nc(-c3ccccc3Cl)no2)c1	i
O=C(Cc1ccc(F)cc1)N1CCC(c2n[nH]c(=O)n2-c2ccccc2)CC1	12%
COc1ccc(C(=O)N2CCc3onc(-c4ccc(C(F)(F)F)cc4)c3C2)o1	-7%
COc1ccc2c(c1)C1(CCN(C(=O)CCc3ccccc3)C1)C(=O)N2C (stereo not drawn)	-2%
O=C(c1ccc2cc[nH]c2c1)N1CCC(Cc2nncn2CC2CC2)C1 (stereo not drawn)	i
CCn1nc(C)c(CCC(=O)NC2CCCc3c2[nH]c2c(Cl)cccc32)c1C (stereo not drawn)	i
COCCN(Cc1c(C)nn(C)c1C)CC1[C@H]2CNC[C@@H]12 (stereo partly drawn)	2%
COCC1CN(Cc2cccnc2)CC12CCNCC2 (stereo not drawn)	7%
Cc1ccc(S(=O)(=O)NC[C@H]2C[C@@H]3CCN2C[C@@H]3c2cc(-c3ccccc3Br)nc(C)n2)cc1	i
COc1ccccc1C(=O)N1CCC2(C1)C(=O)N(C)c1ccccc12 (stereo not drawn)	i
CNC(=O)[C@@H](C1CC1)N1CCC[C@H]1C(=O)NCC1CC1	11%[44.1 µM]
COc1cc(C2CC(=O)c3c([nH]c(C(=O)OC4CCCC4)c3C)C2)cc(OC)c1OC (stereo not drawn)	5.6µM*
CC(C)c1nc2c(NC(=O)Nc3cccc(Cl)c3)cccn2n1	-18%
O=C1NC2(CCN(Cc3ccc(F)cc3)CC2)Oc2ccccc21	10µM*
CCn1cc(S(=O)(=O)N2CCCCCCN(C)C(=O)[C@@H]3CCC[C@@H]32)cn1	-17%
O=C(C1CCC1)N1CCOc2ccc(CN3CCc4ccccc4C3)cc2C1	10µM*
CC1=C(C(=O)OC2CCCCCC2)C(c2c(F)cccc2Cl)CC(=O)N1 (stereo not drawn)	-14%
CCc1ccccc1NC(c1nnc(-c2cccc(F)c2)o1)c1ccc(F)cc1Cl (stereo not drawn)	13µM*
COCCNC(=O)[C@@H]1CCC[C@@H](NC(=O)c2cncnc2)CN(C)C(=O)C1	17%[44.1 µM]
O=C(c1cc(F)ccc1F)N1CCC(c2n[nH]c(=O)n2-c2ccccc2)CC1	36%
SMILES	Pf Dd2 inh
COCCn1cc(CN2CCN(c3ccccn3)CC2)ccc1=O	5%
CNC(=O)NC[C@H]1CCN(Cc2ccc(OC)cc2OC)C[C@H]1N(C)C	6%
C#C[C@H]1CN2CC[C@H]1C[C@@H]2CNS(=O)(=O)c1ccc(Cl)cc1	5µM*
Cc1noc2c(N3CC[S+](=O)([O-])CC3)cc(-c3cccs3)nc12	-22%[44.1 µM]
Cc1ncc(CO)c2c1Oc1nc(-c3ccc(F)cc3)nc(SCc3ccc(F)cc3Cl)c1C2	64%[0.594 µM]
COc1ccc(CNC(=O)c2cc3c(n2C)CCN(Cc2ccc(F)cc2)C3)cc1	-26%
Cc1noc(-c2cn(C3CCCN(C(=O)c4ccc(C)c(F)c4)C3)nn2)n1 (stereo not drawn)	i
Cn1cnc(S(=O)(=O)N2CCC[C@H](n3c(=O)n(C)c4cccnc43)C2)c1	-2%
Cn1cccc1C(=O)N1CC(Oc2cccc(-c3nc(-c4ccccc4)no3)c2)C1	i[5.79 µM]
N#Cc1ccc(C(=O)N[C@@H]2CN(Cc3ccccc3)C[C@H]2CO)cc1	-26%
Cc1cc(C(=O)N2CCC3(CCCN(C4CCOCC4)C3=O)C2)no1 (stereo not drawn)	3%
COCCC(=O)N1CCC(N2C(=O)C3(CCCCC3)C2c2ccccc2)CC1 (stereo not drawn)	-28%
CN(C)C(=O)N1CCCn2nc(CNC(=O)c3sccc3N)cc2C1	-12%
CNC(C)c1ccc(OC(F)(F)F)cc1 (stereo not drawn)	2%[76.6 µM]
O=C1CC2(CCN(C(=O)c3ccc4c(c3)OCO4)CC2)Oc2ccccc2N1	-1%
CC1(C(=O)NCc2ccc3c(c2)OCO3)CCCCC(=O)N1 (stereo not drawn)	-16%
COc1ccc(Nc2ncncc2-c2nc(-c3ccccc3)no2)cc1	i
O=C1c2ccccc2CN1C1CCN([S+](=O)([O-])c2ccccc2)CC1	9%
CSc1cccc(NC(=O)NC[C@H]2C[C@@H]3CCN2C[C@@H]3CN2CCN(c3ncccn3)CC2)c1	i
O=C(c1cccc(F)c1)N1CCOc2ccc(CN3CCc4ccccc4C3)cc2C1	7.9µM*
CC(C)CN1CCNC(=O)C1CC(=O)NCc1cc(Cl)ccc1Cl (stereo not drawn)	-3%
CCc1nc2c(c(-c3ccc(O)cc3)n1)CCN(Cc1ccc(OC)cc1)CC2	2µM*
CCOc1ccc(CN2CCCC(CCC(=O)Nc3ccccc3F)C2)cc1CO (stereo not drawn)	i
NCCC(=O)N1CCCC2(Cc3ccccc3CN2C(=O)c2ccccc2)C1 (stereo not drawn)	5%
Cc1cc(Br)ccc1NC(=O)C1CCN(S(=O)(=O)c2ccc(Br)s2)CC1	-18%
SMILES	Pf Dd2 inh
Cc1ccc(-n2ncc(C(=O)N3CCN(Cc4ccccc4)CC3)c2C2CCN(C(=O)OC(C)(C)C)CC2)c(C)c1	8.9µM*
CN1Cc2cccn2CC1CNC(=O)c1cnn(C)c1 (stereo not drawn)	-10%
Cc1cc2cc(-c3c(C)noc3C)nc(Nc3ccccc3)c2o1	-28%[44.1 µM]
CCc1ccccc1Nc1nn2c(=O)c3ccc(C(=O)NC(C)c4ccccc4)cc3nc2s1 (stereo not drawn)	1µM*
C=CCN(C)C[C@H]1CN2CC[C@H]1C[C@@H]2CNC(=O)Nc1ccccc1	-17%[44.1 µM]
C[S+](=O)([O-])N1CC2(CCCN2CC2CCCCC2)Cc2ccccc21 (stereo not drawn)	8.9µM*
CCOc1ccc(S(=O)(=O)N(CC(=O)NCc2ccccc2OC)c2ccccc2)cc1	9%
O=S(=O)(Cc1ccccc1)N1CCC(Oc2ccc(-c3noc(C4CC4)n3)cc2)C1 (stereo not drawn)	i[5.79 µM]
O=C(Nc1cccc(F)c1)N1CCc2nnc(C3CC3)n2CC1	-8%
CS(=O)(=O)c1ccc(CN2C[C@H](O)C[C@H]2c2nc(-c3cnccn3)no2)cc1	-26%[44.1 µM]
Fc1ccc(-c2cc(CC3(NCc4ccco4)COC3)no2)cc1	13%[44.1 µM]
Cc1nn(C)cc1CN(C)C(=O)Cn1nc2n(c1=O)CCC(N)CC2 (stereo not drawn)	i
COCCN1C(=O)c2ccccc2C(C(=O)Nc2nnc(C(C)C)s2)C12CCCCC2 (stereo not drawn)	11µM*
COc1ccc(-c2ccnc(N[C@H]3CO[C@H]4[C@@H]3OC[C@@H]4NC(=O)NCc3ccccc3)n2)cc1	5µM*
Cc1ccc(NC(=O)N2CCC(CCNC(=O)Cc3cccc(F)c3)CC2)cc1	i
Cc1ccc(N2CCN(S(=O)(=O)c3ccc4[nH]c5c(c4c3)CCCCC5)CC2)c(C)c1	-14%
CCc1ccc(NC(=O)CN(c2ccc(Cl)cc2)S(=O)(=O)c2ccsc2C(=O)OC)cc1	11µM*
CCc1ccccc1NC(=O)C1CCC(CNS(=O)(=O)c2ccc3c(c2)CC(C)N3C(C)=O)CC1 (stereo not drawn)	-27%
COc1ccc(C)cc1NC(=O)N1CCCC2(C1)Nc1cccnc1NC2=NC1CCCC1 (stereo not drawn)	1.3µM*
CCCCCN1C(C(=O)c2ccccc2)=C(NC(=O)c2ccc(OC)c(OC)c2)c2ccccc2S1(=O)=O	89%
Cc1ccc(N2C(=O)c3n[nH]c(C)c3C2c2ccccc2Cl)cc1 (stereo not drawn)	6%

Assay outcomes (PubChem BioAssay)
